# Compound activity as filed in PubChem BioAssay.
# Most compounds without a hit are left out; they make up all but 19% or so of the library.
# TDP1 cell noCPT: qHTS for Inhibitors of human tyrosyl-DNA phosphodiesterase 1 (TDP1): qHTS in cells in absence of CPT | AID 686978, 2013 | 420,000 tested, 15% active | DT40 Tdp1-/- hTDP1 cells, no CPT, ATP luminescence, 48 h | Potency, µM (top dose mostly 46.2 µM), inactives show at the highest dose activity change, negative = growth inhibition, actives largely listed as inhibitors; also: nearly all actives have a fitted effect of over 55% in size
#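 Growth kinetics read by CellTiter-Glo luminescence after ≥48 hr at 37 °C. Cells: DT40 Tdp1-/- stably carrying human TDP1, 400 per well, compound exposure in the absence of CPT (DMSO vehicle).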
# TDP1 block: qHTS Assay for Inhibitors of Tyrosyl-DNA Phosphodiesterase (TDP1); recombinant TDP1, AlphaScreen DNA substrate cleavage; Potency, µM (top dose mostly 130 µM), for the others: at the highest dose activity change, negative = inhibition, usual class: inhibitors; 350,000 tested, 0.28% active; also: nearly all actives have a fitted effect of over 40% in size
#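 E. coli-derived human Tdp1, 1 nM final. Cpd preinc 15 min RT; substrate 15 nM final, 5 min RT; AS bead mix 10 ug/ml final, 10 min RT. Signal loss = tyrosine-FITC cleavage. No-enzyme wells = max signal.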
# Gal4-VP16 FLuc: VP16 counterscreen qHTS for inhibitors of ROR gamma transcriptional activity. Potency, µM (series often up to 53.6 µM), inactives show top-dose activity, negative = inhibition, most hits filed as inhibitors. Drosophila S2 Gal4-VP16 UAS-luciferase, luminescence, 20 h. 310,000 tested, 3.5% active;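 also: Gal4-VP16 expression switched on by copper sulfate through the metallothionein promoter; nearly all actives have a fitted effect of over 50% in size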
# TDP1 cell CPT: qHTS for Inhibitors of human tyrosyl-DNA phosphodiesterase 1 (TDP1): qHTS in cells in presence of CPT; 420,000 tested, 12% active; AID 686979, 2013; chicken DT40 Tdp1-/-;hTDP1 cells + 20 nM CPT, ATP luminescence, 48 h; Potency, µM (doses to about 46.2 µM), without a hit: at the highest dose activity change, negative = growth inhibition, usual class: inhibitors; also: nearly all actives have a fitted effect of over 55% in size
#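 Chicken DT40 Tdp1-/- cells complemented with human TDP1, 400 cells/well, exposed to compounds plus 20 nM camptothecin for at least 48 h at 37 C; viability read as ATP content by CellTiter-Glo luminescence.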
# RORgamma inh: qHTS for inhibitors of ROR gamma transcriptional activity; Nuclear receptor ROR-gamma (Mus musculus), P51450; Drosophila S2 Gal4-RORgamma UAS-luciferase reporter, 20 h; Potency, µM (doses to about 53.6 µM), without a hit: top-dose activity change, negative = inhibition, most hits filed as inhibitors; 310,000 tested, 5.4% active; AID 2551, 2010; also: nearly all actives have a fitted effect of over 60% in size
# Target sequence (P51450 whole entry, looked up, the tested form may be a part): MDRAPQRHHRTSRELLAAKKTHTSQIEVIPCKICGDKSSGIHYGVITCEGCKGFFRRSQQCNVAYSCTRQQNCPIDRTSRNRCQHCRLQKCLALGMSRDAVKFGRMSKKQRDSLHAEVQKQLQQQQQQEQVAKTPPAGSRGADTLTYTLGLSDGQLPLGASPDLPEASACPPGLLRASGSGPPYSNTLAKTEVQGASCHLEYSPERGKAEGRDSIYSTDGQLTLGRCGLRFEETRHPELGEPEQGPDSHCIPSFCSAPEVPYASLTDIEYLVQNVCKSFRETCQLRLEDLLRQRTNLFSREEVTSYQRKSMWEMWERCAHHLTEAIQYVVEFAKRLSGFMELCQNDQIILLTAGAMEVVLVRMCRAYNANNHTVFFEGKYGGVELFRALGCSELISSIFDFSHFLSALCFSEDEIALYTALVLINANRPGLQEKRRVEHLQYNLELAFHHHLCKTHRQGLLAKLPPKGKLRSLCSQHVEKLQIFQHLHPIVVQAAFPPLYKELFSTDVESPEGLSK
#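 Drosophila S2 cells stably expressing Gal4-DBD/mouse RORγ fusion under metallothionein promoter plus UAS-luciferase; compound 1 h, then 700 uM CuSO4 induction for 20 h at ambient temperature; inhibition read as reduced luminescence.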
# * = called active by the depositor; ? = inconclusive; nt = no result given; [ ] = dose if it differs, or a comment. Calls follow the shape of the dose curve; as a rule, active = well fitted curve in the direction sought with a large enough effect; inconclusive = small, poorly fitted or top-dose-only effect, or another doubt; inactive = no such curve, though single readings can be large; an effect the other way counts as inactive or inconclusive. % is scaled to controls: 0 for no effect and ±100 for the full control effect; potency is read from the fitted curve at half-maximal effect.
SMILES,TDP1 cell noCPT,TDP1 block,Gal4-VP16 FLuc,TDP1 cell CPT,RORgamma inh
Cn1ccnc1SCc1ccc([N+](=O)[O-])cc1,11.7%,3.9%,1.8%,-3.2%,-26.7%
O=C(Nc1nnc(-c2ccc(Cl)cc2)o1)C1CCCCC1,18.4µM*,nt,-9.2%,?,-1.5%
COc1ccccc1Cn1cc(C(=O)c2ccccc2)c(=O)c2cc(OC)c(OC)cc21,?,8.1%,nt,?,nt
Cc1cc(C)n(-c2ccc(C(=O)OCC(=O)Nc3ccc([N+](=O)[O-])cc3)cc2)n1,-14.5%,3.0%,-15.7%,0.3%,?
COc1ccccc1-c1nn2c(-c3ccco3)nnc2s1,18.4µM*,nt,-1.9%,?,-11.2%
CC(C)=NNc1nc2c(c(=O)n(C)c(=O)n2C)n1C,?,nt,-13.4%,2.6%,-13.2%
COc1ccc(-c2oc3ccc(-c4cc(OC)c(OC)c(OC)c4)cc3c2C(=O)c2ccc(OC)nc2)cc1,?,nt,-1.9%,?,4.6%
CC(NC(=O)Nc1nccs1)(C(F)(F)F)C(F)(F)F,-20.7%,4.2%,-10.9%,2.1%,-0.5%
COc1ccc(OCCCn2cc(/C=C3/C(=N)N4C=C(C)SC4=NC3=O)c3ccccc32)cc1,7.31µM*,0.0%,1.58µM*,?,0.794µM*
O=C(O)CSc1nc2c(cnn2-c2ccccc2)c(=O)n1-c1ccc(Br)cc1,-18.0%,5.1%,-4.7%,0.8%,4.6%
COc1ccc(C(=O)NCc2nnc(SCC(=O)N3CCCC3)o2)cc1,18.5%,2.2%,0.4%,-4.9%,-11.1%
CCn1c(=O)c(C(=O)NNC(=O)c2ccccc2Cl)c(O)c2ccccc21,?,0.0%,?,?,7.94µM*
COc1ncnc2c1ncn2CCCNCc1ccccc1,-1.0%,nt,nt,0.4%,nt
Cc1ccc2nc3ccc(N4CCCC4)nn3c(=O)c2c1,?,0.0%,-16.1%,-2.7%,-34.8%
Cc1ccc(NC2CCCN(C(=O)c3ccccn3)C2)cc1C (stereo not given),-4.6%,6.9%,1.1%,-2.3%,-2.2%
CC(C)(C)CC(C)(C)N=C1Nc2ccc([N+](=O)[O-])cc2N[C@]12C[C@H]1CCCC(=O)N3CC[C@@H](C2)[C@@H]13,11.2µM*,nt,nt,17.8µM*,nt
CN(C)CCCNc1ncnc2scc(-c3ccccc3)c12,?,1.2%,-14.4%,0.6%,0.3%
CCCn1c(SCC(=O)c2cc(OC)ccc2OC)nnc1C(C)C,?,-4.2%,-1.0%,15.8µM*,-4.2%
COc1cccc(NC(=S)N(Cc2ccco2)C(C)c2ccco2)c1 (stereo not given),-21.4%,4.2%,17.8µM*,-15.7%,?
C[C@@H](C(=O)O)c1ccc(-c2ccccc2)c(F)c1,2.2%,10.7%[56.1 µM],-5.2%,5.3%,23.7%
Cc1c(C(=O)Nc2ccc(F)cc2F)sc2nc3n(c(=O)c12)N=C(c1ccccc1)CS3,?,-1.5%,nt,14.6µM*,nt
C#CCNC(=O)C[C@@H]1C[C@@]2(C(=O)OCC)CCC=C2N(Cc2ccco2)C1=O,-6.1%,nt,nt,1.2%,nt
Cc1ccccc1-c1noc(CSc2nnc(Cc3ccccc3)n2-c2ccc(F)cc2)n1,9.2µM*,-1.2%,nt,?,nt
Cc1cccc(NC(=O)CN(CC2CCCO2)C(=O)c2oc3ccccc3c2C)c1C (stereo not given),?,0.6%,nt,29.1µM*,nt
CCOC(=O)N1CCN(C(=O)CN(c2ccc(OC)c(OC)c2)S(C)(=O)=O)CC1,5.7%,2.0%,-3.6%,0.3%,-5.7%
SMILES,TDP1 cell noCPT,TDP1 block,Gal4-VP16 FLuc,TDP1 cell CPT,RORgamma inh
CC(=O)c1ccc(OCc2cc(C(=O)N3CCC(c4ccncc4)CC3)no2)cc1,5.8µM*,6.2%,?,11.6µM*,-7.0%
COc1ccc2cc3cc(C(=O)N4CCN(c5ccccn5)CC4)oc3nc2c1,18.4µM*,4.6%,5.1%,?,-7.8%
CC1CCCC(NC(=O)CSC2=Nc3ccccc3C3CC=NN23)C1C (stereo not given),?,-4.4%,nt,?,nt
COc1ccc(-c2csc3nc(-c4ccc(C)cc4)oc(=O)c23)cc1OC,10.3µM*,-11.6%,?,9.2µM*,-6.5%
Nc1c(-c2cccc(Cl)c2)cnn1-c1cccc(C(F)(F)F)c1,16.4µM*,2.0%,?,?,?
CC(NC(=O)C12CC3CC(CC(C3)C1)C2)C(=O)NCCN(C)C (stereo not given),?,-3.1%,-4.3%,?,-7.0%
Cc1ccc2cc(CCNC(=O)C(=O)c3c(C)[nH]c4ccccc34)c(=O)[nH]c2c1,?,3.1%,-19.7%,-19.5%,14.0%
CC(C)CNC(=O)c1cccc(NC(=O)CSc2ccc(Cl)cc2)c1,?,0.0%,-14.7%,-17.0%,13.9%
O=C(N/N=C/c1cc(Br)c(Br)o1)c1ccc2c(c1)OCCO2,?,1.2%,-3.0%,?,7.2%
CCN(CC)CCCNC(=O)c1c(O)c2c([nH]c1=O)CCCC2,-17.9%,3.2%,3.7%,?,-8.5%
CC(C)(C)c1ccc(C(=O)N2CCC2(C)C(=O)Nc2ccc3[nH]ncc3c2)cc1 (stereo not given),14.6µM*,nt,nt,20.6µM*,nt
Cc1ccc(CNC(=O)Cn2c(SCC(=O)Nc3ccc(F)cc3)nc3ccccc32)cc1,?,1.2%,nt,?,nt
O=C(NNC1=NCCN1Cc1ccccc1)c1cccc(C(F)(F)F)c1,-13.6%,-1.3%,11.2µM*,-5.8%,3.16µM*
CC(C)(C)c1cc(=O)n(-c2ccccc2)[nH]1,?,2.5%,-13.9%,25.9µM*,9.0%
CCN1CCN(Cc2c(O)ccc3oc(C)c(C(=O)Nc4cccc(Cl)c4C)c23)CC1,20.6µM*,3.7%,nt,8.2µM*,nt
CC(C)Oc1ccc(CN2CCC2(C)C(=O)Nc2ccc3c(c2)OCO3)cc1 (stereo not given),?,nt,nt,16.4µM*,nt
O=C(Nc1ccc(Br)cc1)Nc1nc2c(s1)CCCCCC2,18.4µM*,3.0%,nt,14.6µM*,nt
COc1ccccc1NC(=O)C(=O)NCC(c1ccco1)N1CCc2ccccc21 (stereo not given),?,7.4%[0.505 µM],nt,?,nt
CC(C)NC(=O)N1CCCC2(CCN(C(=O)c3ccncc3)CC2)C1,-13.7%,nt,-5.0%,3.3%,0.6%
COc1ccc(OC)c(S(=O)(=O)Nc2cccc3c(O)cccc23)c1,?,nt,nt,20.6µM*,nt
Cc1cc(N)n(-c2nc(-c3cccnc3)nc3ccccc23)n1,18.4µM*,5.9%,-5.5%,25.9µM*,?
CC1CC(C)(C)N(C(=O)CSc2ccc(-c3ccc(F)cc3)nn2)c2ccccc21 (stereo not given),22.4µM*,-5.9%,-22.8%,?,?
